# Shown are actives, neighbours in structure and some others; about 3.4% of the full set was active somewhere.
# Mcl1 Bid PPI: Mcl-1/Bid binding inhibitors, primary screen, biochemical, TR-FRET, 1536-well. Induced myeloid leukemia cell differentiation protein Mcl-1 (Homo sapiens), Q07820. TR-FRET Mcl-1/Bid-Dy647 peptide binding. inhibition, % at 21.7 µM. 220,000 compounds, 0.97% hits;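 active = compounds that cut the binding signal by more than half at the single screening dose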;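 also: His-tagged Mcl-1 with europium anti-His antibody binding Bid BH3 peptide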
# Mcl1 Noxa PPI: Mcl-1/Noxa binding inhibitors, primary screen, biochemical, TR-FRET, 1536-well | AID 1022, 2008 | TR-FRET Mcl-1/Noxa peptide binding, 2 h | Induced myeloid leukemia cell differentiation protein Mcl-1 (Homo sapiens), Q07820 | 220,000 compounds, 1.5% hits | inhibition, % at 21.7 µM;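 active = compounds that cut the protein-peptide binding signal by more than 50% relative to plate controls in a single-dose test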;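 also: His-tagged Mcl-1 with rhodamine Noxa BH3 peptide and terbium anti-His antibody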
# 14-3-3 Bad inh: inhibitors of 14-3-3 zeta/Bad binding, primary screen, biochemical, TR-FRET, bovine 14-3-3 zeta; 220,000 compounds, 0.71% hits; inhibition, % at 21.7 µM; AID 781, 2007; TR-FRET 14-3-3zeta/Dy647-pBad peptide displacement, 1 h;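 active = inhibition above about 70%, limit read from the data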
# NCF1 inh: p47phox/p22phox peptide binding inhibitors, primary screen, biochemical, uHTS, NADPH oxidase regulatory subunit; Neutrophil cytosol factor 1 (Homo sapiens), P14598; 220,000 compounds, 0.53% hits; inhibition, % at 24.7 µM; fluorescence polarization, 2 h
# Bim-Mcl-1: inhibitors of Bim peptide binding to Mcl-1, primary screen, biochemical, bead-based flow cytometry, multiplex; Induced myeloid leukemia cell differentiation protein Mcl-1 (Homo sapiens), Q07820; Bim peptide-Mcl-1 binding; inhibition, % at 10 µM; 190,000 compounds, 0.1% hits; in the data active = inhibition above about 40%
# eIF4E-4G inh: eIF4E–eIF4G protein interaction inhibitors, primary screen, biochemical, uHTS, TR-FRET, eIF4GI fragment; TR-FRET eIF4E-eIF4GI(517-606) binding, 2 h; inhibition, % at 21.7 µM; 220,000 compounds, 0.37% hits; AID 782, 2007
# A number is an active result; 0 = inactive; - = no result given; ! = repeats disagree; [ ] = another dose, or the depositor's remark.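 The calls were made as follows, unless noted: active = inhibition above about 30% (limit read from the data); inactive = the rest.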
SMILES,Mcl1 Bid PPI,Mcl1 Noxa PPI,14-3-3 Bad inh,NCF1 inh,Bim-Mcl-1,eIF4E-4G inh
CCN(c1ccccc1)S(=O)(=O)c1ccc(Cl)c(NC(=O)COC(=O)c2cc(O)c3ccccc3c2O)c1,0,54.6,0,0,-,0
S=C(NCCc1ccccc1)N1CCN(C23CC4CC(CC(C4)C2)C3)CC1,0,0,0,0,0,0
COc1ccc(C(=O)Oc2ccc(=O)n(-c3ccccc3)n2)cc1,0,0,71.7,0,0,0
O=C(c1ccccc1F)N1CCN(Cc2ccccc2F)CC1,59.4,0,0,0,0,0
Cc1ccc(C(=O)N/N=C(/CC(=O)c2cccs2)C(F)(F)F)cc1,0,0,0,0,0,0
Cc1ccc(N2CC(C(=O)Nc3ccc(N(C)C)cc3)CC2=O)cc1C (stereo not given),0,75.2,0,0,0,0
CCOc1ccc(C(=O)CC(=O)C(=O)NCCc2ccc(OC)c(OC)c2)cc1,0,0,0,0,0,0
O=C1C=C(c2ccc(Cl)cc2)OC2(CCCC2)O1,0,0,72,0,0,0
CCOC(=O)C1CCN(CC(=O)Nc2c(C(=O)OC)[nH]c3ccccc23)CC1,0,0,0,0,0,0
O=C(CN(Cc1ccc(F)cc1)S(=O)(=O)c1ccccc1)N1CCCCC1,0,62,0,0,0,0
COc1ccc2c(c1)nc(SCC(C)O)n2C (stereo not given),0,0,0,0,0,0
N=C1S/C(=C\c2ccc(-c3ccccc3C(=O)O)o2)C(=O)N1c1ccc2c(c1)OCO2,0,60,0,0,0,0
Nc1ccc2nn(-c3ccccc3)nc2c1,0,0,0,0,0,0
CN(C)c1ccc(NC(=O)/C=C/c2ccccc2Cl)cc1,0,77,0,0,0,0
C#CCOCCOCCOCCNc1nc(N2CCN(C(=O)[C@H]([C@@H](C)CC)n3cc(CCCN=C(N)N)nn3)CC2)nc(N2CCN(C(=O)[C@H](CCCCN)n3cc(CCCC)nn3)CC2)n1,0,0,0,0,0,0
COc1cc(/C=N/NC(=O)c2ccc(CSc3nc4ccccc4[nH]3)cc2)ccc1O,0,61.6,0,0,0,0
CC1=CC2=NC(=O)CC(C)(C(=O)N(CC(=O)NC3CCCC3)c3ccccc3C)N2C=C1 (stereo not given),0,0,0,0,-,0
N#Cc1c(NC(=O)c2ccncc2)sc2c1CCC2,0,69,0,0,0,0
Nc1nnc(SCc2nnc(-c3ccccc3)o2)s1,0,0,0,0,0,0
CCc1ccc(NC(=O)Cn2nc(C(F)(F)F)c3c2CCC3)cc1,54,0,0,0,0,0
O=C(O)c1cccc(NC(=O)C2CC(=O)N(Cc3ccccc3)C2)c1 (stereo not given),0,0,76,0,0,0
CCOC(=O)c1sc(NC(=O)CSc2nc(C)cc(C)c2C#N)c(C#N)c1C,66,0,0,0,0,0
COc1ccc(-c2nn(-c3ccccc3)cc2/C=N/Nc2ccc3ccccc3n2)cc1OC,0,0,0,0,0,0
Cc1ccc(C(=O)Nc2nc(-c3cc(Cl)sc3Cl)cs2)cc1,0,53,0,0,0,0
COc1ccc(-n2nc3cc(C)c(N)c(Br)c3n2)cc1,0,89,0,0,0,0
SMILES,Mcl1 Bid PPI,Mcl1 Noxa PPI,14-3-3 Bad inh,NCF1 inh,Bim-Mcl-1,eIF4E-4G inh
CCOC(=O)C1CCN(c2c(NCCC(C)C)c(=O)c2=O)CC1,0,0,0,0,-,0
C=CCNC(=O)C1CC2Cn3c(nc4cc5ccccc5cc43)C2N1C (stereo not given),0,0,0,0,-,0
NC(=S)N/N=C/c1cn(-c2ccccc2)nc1-c1cccnc1,0,0,0,0,-,0
CCOCCCNC(=S)N1CCC(C(=O)c2ccc3c(c2)OCCO3)CC1,0,72,0,0,0,0
O=C(Cn1c(=O)n(Cc2ccco2)c(=O)c2c3c(sc21)CCCC3)Nc1ccccc1,0,0,0,0,0,0
O=C(c1cccs1)N1CCN(Cc2ccncc2)CC1,0,0,73.5,0,0,0
Cc1ccc2nc(NC(=O)c3ccc(-c4nc5ccccc5s4)s3)sc2c1,78.7,51.7,82.7[fluorescence artefact?],0,0,0
CC1=C(C(=O)OCc2ccccc2)C(/C=C/c2ccccc2)NC(=S)N1 (stereo not given),53.8,0,0,0,0,0
